PLCg1 inh – PLC-gamma1 (human) inhibition, primary screen. 370,000 compounds, 0.84% hits. inhibition, % at 12.2 µM. purified PLC-gamma1, fluorogenic substrate, fluorescence. P19174; in the data active means inhibition above about 9.5%
Target sequence (P19174 whole entry, looked up): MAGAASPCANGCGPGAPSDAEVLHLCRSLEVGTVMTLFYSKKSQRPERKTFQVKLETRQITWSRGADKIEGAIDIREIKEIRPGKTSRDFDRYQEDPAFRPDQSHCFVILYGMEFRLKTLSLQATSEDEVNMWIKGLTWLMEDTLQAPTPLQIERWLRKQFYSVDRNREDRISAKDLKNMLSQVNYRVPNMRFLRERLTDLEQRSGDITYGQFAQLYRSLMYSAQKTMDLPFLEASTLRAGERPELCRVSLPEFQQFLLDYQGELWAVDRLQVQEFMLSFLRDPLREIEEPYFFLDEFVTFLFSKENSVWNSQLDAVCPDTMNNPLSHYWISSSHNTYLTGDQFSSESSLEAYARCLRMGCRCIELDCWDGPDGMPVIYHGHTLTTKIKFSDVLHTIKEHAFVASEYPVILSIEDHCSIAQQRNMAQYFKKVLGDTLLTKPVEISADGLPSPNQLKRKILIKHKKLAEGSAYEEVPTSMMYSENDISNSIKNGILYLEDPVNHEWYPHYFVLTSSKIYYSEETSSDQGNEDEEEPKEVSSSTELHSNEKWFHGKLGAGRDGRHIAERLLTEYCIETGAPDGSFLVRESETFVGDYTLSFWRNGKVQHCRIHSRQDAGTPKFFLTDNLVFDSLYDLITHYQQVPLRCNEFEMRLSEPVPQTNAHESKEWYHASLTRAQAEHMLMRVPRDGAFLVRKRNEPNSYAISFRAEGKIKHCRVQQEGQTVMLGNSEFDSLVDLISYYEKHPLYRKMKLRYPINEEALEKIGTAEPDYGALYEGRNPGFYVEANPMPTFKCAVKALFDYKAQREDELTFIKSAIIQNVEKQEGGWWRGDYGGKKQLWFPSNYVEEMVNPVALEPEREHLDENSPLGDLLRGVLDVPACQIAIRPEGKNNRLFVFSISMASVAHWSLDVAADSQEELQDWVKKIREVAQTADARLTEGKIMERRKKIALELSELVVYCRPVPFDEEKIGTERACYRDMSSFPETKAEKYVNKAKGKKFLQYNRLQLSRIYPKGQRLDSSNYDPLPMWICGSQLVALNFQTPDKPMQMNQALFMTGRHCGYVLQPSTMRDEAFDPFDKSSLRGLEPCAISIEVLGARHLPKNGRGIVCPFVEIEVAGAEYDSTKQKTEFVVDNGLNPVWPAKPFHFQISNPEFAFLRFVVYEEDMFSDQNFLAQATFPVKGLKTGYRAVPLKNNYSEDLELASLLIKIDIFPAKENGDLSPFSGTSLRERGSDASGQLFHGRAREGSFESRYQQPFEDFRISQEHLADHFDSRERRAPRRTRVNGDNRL
HGIII-sPLA2 inh – Inhibits HGIII-sPLA2 liposome hydrolysis, primary screen; Q9NZ20; QFRET BODIPY PC-A2 liposome hydrolysis, fluorescence; inhibition, % at 12.2 µM; 370,000 compounds, 0.56% hits; AID 743126;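 active means inhibition above mean plus 3 SD of compounds lying within the high and low control bounds, cut at about 19% in these data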;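 further: 0% = median of test compound wells and 100% = no enzyme DMSO wells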
PLCb3 inh – PLC-beta3 (human) inhibition, primary screen | Q01970 | AID 720704 | Purified PLC-beta3, fluorogenic substrate, fluorescence | 370,000 compounds, 0.18% hits | inhibition, % at 12.2 µM;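 further: 0% = median of compound wells on plate and 100% = full blocker control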
DAGLB inhibitor – blocks human DAGLB lipase activity | inhibition, % at 5.17 µM | HEK293T DAGLB membrane lysate, EnzChek fluorogenic substrate | 340,000 compounds, 0.059% hits | Q8NCG7; in the data active means inhibition above about 34%;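 further: 0% = enzyme with vehicle and 100% = wells lacking enzyme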
PLCgamma1 ctr – inhibits human PLC-gamma1 in PLC-beta3 counter-screen; shares compounds with PLCg1 inh; purified PLC-gamma1, fluorogenic substrate, fluorescence; inhibition, % at 12.3 µM; 3,300 compounds, 3.1% hits; AID 743258; in the data active means inhibition above about 9.5%
PLCbeta3 conf – confirmation of human PLC-beta3 inhibitors. purified PLC-beta3, fluorogenic substrate fluorescence. inhibition, % at 12.3 µM. 3,300 compounds, 1% hits. shares compounds with PLCg1 inh
Numbers without * were called inactive; . = no result shown. The list is not random: actives were taken first. Their share in the collection is about 1.5%. Unless noted, no stated cut-off is given here; in the data, active means inhibition above about 11%; inactive means the rest.

SMILES | PLCg1 inh | HGIII-sPLA2 inh | PLCb3 inh | DAGLB inhibitor | PLCgamma1 ctr | PLCbeta3 conf
COC(=O)[C@]12C[C@H](CC(=O)NCc3ccccc3)C(=O)N(Cc3ccc(Cl)cc3Cl)C1=C[C@H](C(C)C)O[C@@H]2C1CC1 | 2 | -14 | 3 | . | . | .
N#Cc1c(C(F)(F)F)cc(-c2ccco2)nc1SCc1ccncc1 | -145 | -1 | -172 | -4 | . | .
O=C(/C=N/O)Nc1ccc(F)cc1 | 9.5* | -13 | 6 | 0 | -6 | -2
C[C@H]1[C@@H](OC(=O)Nc2ccccc2F)CC[C@@]23CCCN2C(=O)CCC[C@@H]13 | 0 | -4 | 4 | . | . | .
CN(Cc1ccccc1)C(=O)CN1C(=O)NC2(CCCCCCC2)C1=O | 13* | 1 | 0 | -5 | 1 | 5
Cc1ccc(/C=C2/SC(=O)N(CC(=O)N3CCOCC3)C2=O)s1 | 0 | 8 | 0 | -2 | . | .
O=C1/C(=C/C=C/c2ccco2)SC(=S)N1c1ccc(O)cc1 | 22* | -10 | -8 | 6 | -9 | -23
Cc1ccc(OCC(=O)Nc2sc3c(c2C#N)CC(C)(C)NC3(C)C)cc1 | 10* | 7 | -51 | 4 | -3 | 2
COc1ccc(C(=O)CN2C(=O)C(C)(C)Oc3ccc(C(=O)N4CCCCCC4)cc32)cc1 | 4 | -12 | 23* | 0 | -6 | -2
COc1ccc(S(=O)(=O)NCC(c2ccco2)N2CCc3ccccc32)cc1 (stereo not drawn) | 11* | -13 | 3 | -2 | -3 | 0
O=C(Nc1ccc(F)cc1)Nc1cccnc1Cl | 13* | 9 | -3 | -4 | -9 | -2
CC(C)CNc1ccc2c(c1)OC[C@@H](CC(C)C)NS2(=O)=O | -1 | -2 | 1 | . | . | .
CCCn1c(=O)c2ccccc2n2c(SCCOc3ccc(OC)cc3)nnc12 | -1 | 13 | 2 | 1 | . | .
Cc1ccc(C)c(NC(=O)CN(C)C(=O)Cc2ccc(Cl)cc2Cl)c1 | -3 | -7 | -6 | -3 | . | .
C=C(C)CSc1nnc(-c2cc(-c3ccccc3)n[nH]2)n1N | -2 | -1 | 0 | . | . | .
Cc1ccc(NC(=S)NCCc2ccc(F)cc2)c(C)c1 | 0 | 2 | 1 | -3 | . | .
CC1CCN(c2ccc(C(=O)O)cc2NS(=O)(=O)c2cccc3cccnc23)CC1 | -6 | -1 | -2 | . | . | .
Cc1ccc2c(=O)[nH]c(Nc3nc(C)cc(-c4ccccc4)n3)nc2c1 | 11* | -4 | -4 | -1 | -5 | -2
COC(=O)[C@]1(CNC(=O)C(F)(F)F)CC(=O)N(C)[C@@H]1c1ccccc1 | 3 | 6 | 5 | . | . | .
COc1ccc(-c2nnc(SCC(=O)Nc3ccc4cn[nH]c4c3)n2Cc2ccco2)cc1 | -3 | -13 | -2 | . | . | .
c1ccc(OCc2nnc(SCc3nc4ccccc4[nH]3)n2-c2ccccc2)cc1 | -4 | 2 | -4 | . | . | .
COC(=O)C1CN(Cc2ccc(OC)cc2)CCS(=O)(=O)N1Cc1ccc(F)cc1 (stereo not drawn) | 1 | -5 | 0 | . | . | .
Cc1cc(C(=O)N2CCC2(C)C(=O)Nc2ccc3[nH]ncc3c2)nn1C (stereo not drawn) | 3 | -1 | 15* | . | -7 | -5
COc1ccccc1C(=O)NC(=O)COc1ccc([N+](=O)[O-])cc1 | 9.8* | 0 | -2 | -2 | -4 | -1
Cc1ccc(-n2c(SCC(=O)c3ccc(O)c(O)c3)nnc2-c2ccccc2)cc1 | 2 | 17 | -7 | . | . | .
SMILES | PLCg1 inh | HGIII-sPLA2 inh | PLCb3 inh | DAGLB inhibitor | PLCgamma1 ctr | PLCbeta3 conf
CCCCC(=O)NC(c1ccc(OC)cc1)c1ccc2cccnc2c1O (stereo not drawn) | -7 | 10 | -6 | 10 | . | .
CCc1ccccc1NC(=O)CC1SCCNC1=O (stereo not drawn) | 11* | 7 | 3 | 3 | -7 | -1
O=C(Nc1ccc(-c2csc(Nc3ccccc3)n2)cc1)c1ccccc1 | -24 | 2 | -36 | 0 | . | .
O=C(Nc1nc(-c2ccccc2)cs1)c1cccnc1 | 2 | -1 | 0 | -3 | . | .
O=S(=O)([N-]c1nc2ccccc2nc1-[n+]1ccccc1)c1ccc(F)cc1 | 11* | 12 | -2 | -1 | -7 | -7
CC(C)c1ccc(NC(=O)CSc2nnc(-c3ccco3)n2C)cc1 | -3 | 1 | -2 | . | . | .
CC(C)[C@H]1CN=C2N(CCNC(=O)CCC3CCCCC3)[C@H](Cc3ccc(O)cc3)CN21 | 18* | -7 | 6 | 2 | 4 | 6
CCCCn1c(=O)n(CC(=O)Nc2ccc(OC)c(Cl)c2)c(=O)c2c1nc(CO)n2CCC | 9.7* | -15 | 6 | 0 | 13* | 7
Cn1c(=O)oc2cc(S(=O)(=O)N3CCN(CCO)CC3)ccc21 | 0 | 4 | 3 | . | . | .
O=C(O)c1cccc(NC(=O)c2cc(NC(=O)c3ccccc3)cc(NC(=O)c3ccccc3)c2)c1 | 1 | -13 | -9 | 2 | . | .
O=C(NCCc1ccccc1F)c1cc2ccccn2n1 | 0 | -4 | -2 | . | . | .
COc1ccc(NS(=O)(=O)c2cccc(C(=O)NCCCn3ccnc3)c2)cc1 | 11* | 2 | 3 | 2 | -4 | -7
Cc1sc2nc(C3CC3)nc(NCCNS(=O)(=O)c3ccccc3)c2c1C | 9.6* | -18 | 6 | 0 | -2 | 0
CCC(=O)Nc1ccc2c(c1)C(=O)N(C)[C@@H]1CC[C@@H](CC(=O)OC)O[C@H]1CO2 | 1 | 5 | 2 | . | . | .
CCNC(=O)C[C@H]1CC[C@H]2[C@@H](COc3ccc(NC(=O)c4ccc5c(c4)OCO5)cc3C(=O)N2C)O1 | 9.6* | -29 | 4 | . | 15* | 14*
CCCCn1c(N)c(N(CC)C(=O)c2ccccc2F)c(=O)[nH]c1=O | 12* | 8 | 6 | -1 | -3 | 1
C=C1CC2(CC(c3ccccc3)OC(c3ccccc3)C2)OC1=O (stereo not drawn) | 13* | 3 | 10 | 14 | -2 | -2
Cc1ccc(SCc2cc(=O)n(C)[nH]2)cc1 | 11* | -3 | 6 | 13 | -2 | -3
Cc1ccc(NC(=S)NNC(=O)c2ccc(N3CCOCC3)c([N+](=O)[O-])c2)cc1Cl | 0 | 17 | -2 | 16 | . | .
CCn1c(-c2cccnc2)n[nH]c1=S | 0 | 5 | -1 | -4 | . | .
COc1ccc(NS(=O)(=O)c2cc(NC(=O)c3cccnc3Cl)ccc2N2CCCC2)cc1 | 10* | -3 | 0 | 2 | 2 | -7
Cn1c(SCC(=O)NCC2CCCO2)nnc1-c1ccc(S(=O)(=O)N2CCCC2)cc1 (stereo not drawn) | 9.8* | -6 | -1 | -1 | -8 | -4
O=C(NNC(=O)c1csc(-c2cccnc2)n1)c1ccccc1 | 9.6* | -2 | -5 | 1 | -2 | 1
CCOC(=O)NNC(=O)C12CC3CC(CC(C3)C1)C2 | 1 | 1 | -2 | -3 | . | .
NN1C(=O)/C(=C\c2ccco2)SC1=S | 18* | -8 | -8 | . | -7 | -5
